This is a sample that favours compounds with a hit; in the whole collection about 7.5% have one here.
Vaccinia mCherry: vaccinia inhibition (mCherry reporter); Vaccinia virus mCherry reporter infection, fluorescence; Potency, µM (doses to about 36.5 µM), for the others: at the top dose activity change, negative = inhibition, most hits filed as inhibitors; hit rate 0.63% among 310,000; calls by dose curve; tested in A549 cells; also: potency is read from the fitted curve at half-maximal effect; nearly all actives have a fitted effect of over 35% in size
FMDV inh: antivirals against foot and mouth disease virus; FMDV antiviral cell-based qHTS; Potency, µM (top dose mostly 57.9 µM), for the others: top-dose activity change, negative = inhibition, hits mostly inhibitors; hit rate 1.2% among 410,000; AID 1159524; calls by dose curve; tested in HEK293T cells; also: read-out not given here; potency is read from the fitted curve at half-maximal effect; nearly all actives have a fitted effect of over 45% in size
FBPA Giardia inh: inhibitors of Giardia lamblia fructose-1,6-bisphosphate aldolase. AID 2451. purified Giardia FBPA. Potency, µM (top dose mostly 59.6 µM), for the others: at the top dose activity, negative = inhibition, most hits filed as inhibitors. A8B2U2. hit rate 0.71% among 290,000; also: potency is read from the fitted curve at half-maximal effect; nearly all actives have a fitted effect of over 55% in size
Target sequence (A8B2U2 whole entry, looked up): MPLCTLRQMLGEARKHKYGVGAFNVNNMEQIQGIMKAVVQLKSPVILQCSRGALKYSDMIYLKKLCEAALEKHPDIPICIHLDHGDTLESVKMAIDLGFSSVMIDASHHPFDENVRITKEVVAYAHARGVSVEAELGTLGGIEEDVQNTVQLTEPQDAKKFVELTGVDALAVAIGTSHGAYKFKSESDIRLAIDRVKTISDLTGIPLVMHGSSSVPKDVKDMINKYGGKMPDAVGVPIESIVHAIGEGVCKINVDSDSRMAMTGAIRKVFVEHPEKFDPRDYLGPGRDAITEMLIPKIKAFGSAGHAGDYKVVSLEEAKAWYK
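40 nM FBPA preincubated 10 min at RT with compound (up to 57.5 uM final), then substrate plus GAPDH/TPI/NAD/arsenate coupling and diaphorase/resazurin added. Fluorescence read after 20 min at RT, 525/598 nm.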
VACV Venus inh: vaccinia inhibition (Venus reporter); Vaccinia virus Venus reporter expression, fluorescence; Potency, µM (top dose mostly 36.5 µM), without a hit: at the top dose activity change, negative = inhibition, hits mostly inhibitors; hit rate 0.46% among 330,000; AID 720580; calls by dose curve; tested in A549 cells; also: potency is read from the fitted curve at half-maximal effect; nearly all actives have a fitted effect of over 30% in size
HCMV antiviral: inhibitors of human cytomegalovirus. activity change, negative = inhibition, % at 57.5 µM. HFF cells, HCMV-luciferase reporter, 72 h; active compounds read low. hit rate 4.5% among 410,000; in the data active = activity change below about -60%; inconclusive = no clear call, values can overlap the other calls; inactive = above about -39%
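Luciferase read-out from HCMV-luciferase-infected HFFs (MOI 1 PFU/cell) 72 h post infection at 37C; compounds added after 16 h cell attachment; activity normalized between buffer-only basal and Salinomycin (10uM) inhibitor controls.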
HCV inh: blocks hepatitis C virus | hit rate 3.4% among 340,000 | Potency, µM (highest dose often 41.8 µM), without a hit: at the top dose activity change, negative = inhibition, actives largely listed as inhibitors | Huh7.5.1 HCVcc-Cre infection, luciferase reporter, 44 h | AID 651820; also: potency is read from the fitted curve at half-maximal effect
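Reporter virus HCVcc-Cre (~0.5 moi) infects cells exposed to compound; seeding density 1,000 cells/well with 4 h settling beforehand. Luminescence, 15 sec read, taken 44 h post-infection following a 15 min RT substrate incubation.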
Active calls of the source: *; i = inactive; ? = inconclusive; nt = no result given; ! = not confirmed by another sample. Unless noted, calls follow the shape of the dose curve; as a rule, active = well fitted curve in the direction sought with a large enough effect; inconclusive = small, poorly fitted or top-dose-only effect, or another doubt; inactive = no such curve, though single readings can be large; an effect the other way counts as inactive or inconclusive. % is scaled to controls: 0 for no effect and ±100 for the full control effect.

SMILES	Vaccinia mCherry	FMDV inh	FBPA Giardia inh	VACV Venus inh	HCMV antiviral	HCV inh
CCCCNC(=O)C1c2cc(OC)c(OC)cc2C(=O)N(C)C1c1cccs1 (stereo not given)	-15%	0%	7%	-18%	-12	0%
O=C1N2c3ccccc3CCc3cccc(c32)C1(O)C(F)(F)F (stereo not given)	-26%	?	-5%	-27%	-61*	-22%
CSc1ncccc1C(=O)NCCN1Cc2ccccc2OC(c2ccccc2F)C1 (stereo not given)	-11%	7%	nt	2%	nt	nt
Cc1ccc(CSC2=NC(C)(C)Nc3ccccc32)c(C)c1	i	-20%	nt	-16%	-9	nt
CNS(=O)(=O)c1cccc(C(=O)NCC(C)(C)N2CCCCC2)c1	16%	-8%	5%	5%	-14	6%
COC(=O)C(=O)/C=C(\O)c1c(C)cc(C)cc1C	i	-15%	-17%	-10%	35	8%
CC(C)N1C(=O)c2ccccc2N(Cc2ccccc2)S1(=O)=O	nt	-21%	2%	nt	-62*	-16%
COc1ccccc1NC(=O)N[C@H]1CC[C@@]23CCCN2C(=O)CCC[C@H]3[C@H]1C	nt	nt	nt	nt	0	nt
COc1ccc(-c2ccc(C(=O)NCc3ccc(F)c(F)c3)c3occc23)c(C)c1	-5%	-14%	nt	-13%	?	nt
CCOC(=O)c1ccc2[nH]c3c(c2c1)CCCC3O (stereo not given)	-8%	41%	-5%	-8%	-6	10µM*
O=C(Cc1ccccc1)c1ccccc1C(=O)N1CCCCC1	-18%	44%	2%	-4%	14	3.2µM*
O=C(N/N=C/c1ccc([N+](=O)[O-])s1)c1ccncc1	?	-30%	-10%	11µM*	nt	?
CCOC(=O)C1CCCN(C(=O)C2CCCN(S(=O)(=O)c3ccc4c(c3)oc(=O)n4C)C2)C1 (stereo not given)	i	-22%	0%	-1%	-31	-19%
COc1ccc(C(=O)NCCNC(=O)c2ccccn2)cc1	-7%	13%	8%	-5%	-9	21%
CSc1ccc(CNC(=O)C2CCCN(S(=O)(=O)N(C)c3ccc(F)cc3)C2)cc1 (stereo not given)	-14%	?	nt	-14%	-61*	nt
COc1cccc(-c2nc(CS(=O)(=O)CC(=O)NC3CCC(C)CC3)c(C)o2)c1 (stereo not given)	-9%	-19%	11%	-18%	-11	?
O=C(CNC(=O)c1ccc(S(=O)(=O)N2CCCC2)cc1)N/N=C/c1c(Cl)cccc1Cl	?	?	-1%	-23%	-72*	?
CC(C)(C)c1ccc(OCCC(=O)Nc2cccc(S(=O)(=O)N3CCOCC3)c2)cc1	-13%	25µM*	-3%	-29%	nt	nt
COc1ccc(C=CC(=O)c2ccc(OC)c(OC)c2)cc1O	?	-13%	nt	10µM*	47	nt
CC(=O)NCCc1nc2ccccc2n1CCCCOc1ccc(Cl)cc1	-11%	?	nt	-13%	-27	nt
CSc1nc(C)c2c(n1)N(c1cccc(C)c1)CC2	nt	-17%	3%	-30%	-26	10µM*
Cc1nn(Cc2ccc(Cl)cc2)c(C)c1NC(=O)Cn1nc([N+](=O)[O-])c(Cl)c1C	nt	-21%	4%	-8%	101	3.2µM*
COc1cc2ccccc2cc1C(=O)O	nt	-3%	-20%	nt	16	3%
CCCN1CCN(CCCNC(=O)c2cc3c(s2)-c2c(C)cccc2OC3)CC1	-24%	-2%	-2%	-27%	-70*!	2.5µM*
CC(C)(C)NC(=O)CN1CCCN(C(=O)c2cccc(S(=O)(=O)N3CCc4ccccc43)c2)CC1	nt	-7%	nt	nt	-29	-13%
SMILES	Vaccinia mCherry	FMDV inh	FBPA Giardia inh	VACV Venus inh	HCMV antiviral	HCV inh
CCOC(=O)CN(C(=O)CN1CCC(n2nnc3cc(C)ccc32)CC1)c1ccccc1	-19%	-25%	-1%	-16%	0	8%
COC(=O)C1=C(C)N(Cc2ccccc2)C(=NCc2cccc(Cl)c2)N[C@H]1c1ccccc1	-21%	-19%	19%	?	nt	?
C[C@]12c3[nH]c4cc(-c5ccco5)ccc4c3CCN1C(=O)[C@@H](CC(=O)NCC13CC4CC(CC(C4)C1)C3)C[C@@H]2C(=O)N1CCOCC1	?	?	nt	10µM*	-29	25µM*
Cc1ccc(/C=C(\C#N)c2nn(-c3ccccc3)c(N)c2C#N)cc1	10µM*	-28%	-6%	?	-26	?
Cc1ccc(NC(=S)NC(=O)c2ccccc2)cc1NC(=S)NC(=O)c1ccccc1	-23%	72%	?	?	47	-30%
O=C1CN(/N=C/c2ccc([N+](=O)[O-])o2)C(=O)N1	-11%	-33%	?	-9%	-15	25µM*

Assay outcomes (PubChem)
